Measured values: PubChem BioAssay (NCI)
About 79,000 compounds went through this panel and 15% of them were active in at least one assay; those are over-represented in the sample as a whole. The source made the active and inactive calls. Cut-off read from the data, not from the text of the source: active = growth inhibition above about 70%; inactive = the rest.

What was measured:
[1] = NCI Yeast Anticancer Drug Screen. Data for the rad52 strain (AID 147);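 note: 0% = growth of vehicle-treated control cultures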; settings: S. cerevisiae rad52 mutant growth inhibition, active compounds read high
Summary of the method: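 Growth of repair-deficient yeast cells was compared between compound-treated and vehicle-treated cultures to give percent inhibition.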

[2] = NCI Yeast Anticancer Drug Screen. Data for the wt1 strain (AID 149);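 note: 0% = growth of vehicle-treated wt1 cultures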; settings: S. cerevisiae wt1 strain (SPY 50644) growth inhibition, active compounds read high
Summary of the method: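 wt1 strain grown with compound or vehicle; inhibition taken from the growth difference.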

[3] = NCI Yeast Anticancer Drug Screen. Data for the rad50EPP+ strain (AID 151);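 note: 0% = growth of vehicle-treated control cultures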; settings: S. cerevisiae rad50 mutant strain, active compounds read high
Summary of the method: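 Measured: growth inhibition of rad50EPP+ yeast. Reference: vehicle-treated controls. Screen uses strains with defined genetic alterations in DNA damage repair or cell cycle control.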

[4] = NCI Yeast Anticancer Drug Screen. Data for the mgt1 strain (AID 153); settings: S. cerevisiae mgt1 mutant growth inhibition, active compounds read high
Summary of the method: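 Compounds were applied to mgt1 mutant yeast, and growth was then compared against vehicle-treated control cultures to give percent inhibition.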

[5] = NCI Yeast Anticancer Drug Screen. Data for the rad50 strain (AID 155);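 note: 0% = growth of vehicle-only cultures of the same strain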; settings: S. cerevisiae rad50 strain growth inhibition, active compounds read high
Summary of the method: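 DNA repair mutant yeast, compound exposure, growth read-out; inhibition is taken relative to vehicle.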

[6] = NCI Yeast Anticancer Drug Screen. Data for the mec2-1 strain (AID 157); settings: S. cerevisiae mec2-1 strain, active compounds read high
Summary of the method: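 Compounds were applied to mec2-1 yeast cells. Their growth was then compared with that of vehicle-treated cultures to give growth inhibition.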

[7] = NCI Yeast Anticancer Drug Screen. Data for the rad14 strain (AID 159);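 note: 0% = growth of vehicle-treated control cultures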; settings: S. cerevisiae rad14 strain growth inhibition, active compounds read high
Summary of the method: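 DNA repair-defective yeast, compound-exposed; % growth inhibition derived by comparison with vehicle-treated controls.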

[8] = NCI Yeast Anticancer Drug Screen. Data for the CLN2oe strain (AID 163);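 note: 0% = growth of vehicle-only control cultures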; settings: S. cerevisiae CLN2oe strain, active compounds read high
Summary of the method: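 Cells of an engineered yeast line with disturbed cell-cycle regulation are treated with compound. Inhibition of growth is then calculated relative to the vehicle-treated reference.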

[9] = NCI Yeast Anticancer Drug Screen. Data for the cln2 rad14 strain (AID 165);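 note: 0% = growth equal to vehicle treated cultures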; settings: S. cerevisiae cln2 rad14 strain, active compounds read high
Summary of the method: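 Strain: cln2 rad14 yeast, altered in cell cycle control and DNA damage repair. Read-out: growth inhibition vs vehicle.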

[10] = NCI Yeast Anticancer Drug Screen. Data for the bub3 strain (AID 167); settings: S. cerevisiae bub3 mutant strain, active compounds read high
Summary of the method: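 In this screen, a yeast mutant lacking normal mitotic checkpoint function is challenged with compound. Relative growth versus vehicle gives the inhibition value.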

[11] = NCI Yeast Anticancer Drug Screen. Data for the wt2 strain (AID 169);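 note: 0% = growth of vehicle-treated yeast cultures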; settings: S. cerevisiae wt2 strain growth inhibition, active compounds read high
Summary of the method: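 Growth of compound-treated yeast is measured and expressed as inhibition relative to vehicle-only controls.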

[12] = NCI Yeast Anticancer Drug Screen. Data for the mlh1 strain (AID 171);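 note: 0% = growth of vehicle-treated control cultures of the same strain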; settings: S. cerevisiae mlh1 strain growth inhibition, active compounds read high
Summary of the method: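 Test agents were incubated with yeast bearing a defined DNA damage repair or cell cycle control alteration; values are growth inhibition normalised to vehicle-treated cultures.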

[13] = NCI Yeast Anticancer Drug Screen. Data for the sgs1 strain (AID 173);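 note: 0% = growth of vehicle-only control cultures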; settings: S. cerevisiae sgs1 mutant, active compounds read high
Summary of the method: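 Strain with an altered DNA repair or cell cycle pathway exposed to compound. Growth then measured. Value = inhibition versus vehicle control.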

[14] = NCI Yeast Anticancer Drug Screen. Data for the mlh1 rad18 strain (AID 175); settings: S. cerevisiae mlh1 rad18 strain growth inhibition, active compounds read high
Summary of the method: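 A repair-deficient yeast strain is exposed to test compound, and growth is scored relative to vehicle-treated controls.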

[15] = NCI Yeast Anticancer Drug Screen. Data for the rad18 strain (AID 177); settings: S. cerevisiae rad18 mutant growth inhibition, active compounds read high
Summary of the method: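 DNA-repair-defective yeast; compound treatment; growth inhibition scored against vehicle.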

[16] = at 5.0 µM (retest, dose inferred, filed as 0.5)
[17] = at 50.0 µM (retest, dose inferred, filed as 5.0)

Measured: growth inhibition

Fc1cc(F)c(F)c(S)c1F
active: [1]; at 100.0 µM 98% | [2]; at 100.0 µM 97% | [3]; at 33.0 µM 90% | [3]; at 100.0 µM 98% | [4]; at 100.0 µM 97% | [5]; [17] 91% | [5]; at 50.0 µM 87.9% | [5]; at 100.0 µM 97% | [6]; [17] 97% | [6]; at 50.0 µM 92.3% | [6]; at 100.0 µM 99% | [7]; at 100.0 µM 96% | [8]; at 100.0 µM 98% | [9]; [17] 83% | [9]; at 50.0 µM 79.5% | [10]; at 33.0 µM 84% | [10]; [17] 98% | [10]; at 50.0 µM 90.9% | [10]; at 100.0 µM 99% | [11]; at 100.0 µM 98% | [12]; at 33.0 µM 72% | [12]; at 100.0 µM 98% | [13]; at 100.0 µM 98% | [14]; [17] 99% | [14]; at 50.0 µM 74.5% | [15]; at 100.0 µM 96%
inactive: [1]; at 1.2 µM -44% | [1]; at 3.7 µM -10% | [1]; at 11.0 µM -38% | [1]; at 33.0 µM 29% | [2]; at 1.2 µM -31% | [2]; at 3.7 µM -26% | [2]; at 11.0 µM -39% | [2]; at 33.0 µM 36% | [3]; at 1.2 µM -51% | [3]; at 3.7 µM -18% | [3]; at 11.0 µM 45% | [4]; at 1.2 µM -78% | [4]; at 3.7 µM -74% | [4]; at 11.0 µM -56% | [4]; at 33.0 µM 48% | [5]; at 1.2 µM -43% | [5]; at 3.7 µM -28% | [5]; [16] -12% | [5]; at 11.0 µM -32% | [5]; at 33.0 µM 25% | [6]; at 1.2 µM -56% | [6]; at 3.7 µM -55% | [6]; [16] -19% | [6]; at 11.0 µM -6% | [6]; at 33.0 µM 10% | [7]; at 1.2 µM -47% | [7]; at 3.7 µM -44% | [7]; at 11.0 µM -40% | [7]; at 33.0 µM 4% | [8]; at 1.2 µM -29% | [8]; at 3.7 µM -20% | [8]; at 11.0 µM 8% | [8]; at 33.0 µM 69% | [9]; [16] 43% | [10]; at 1.2 µM -9% | [10]; at 3.7 µM -4% | [10]; [16] 12% | [10]; at 11.0 µM 26% | [11]; at 1.2 µM -48% | [11]; at 3.7 µM -46% | [11]; at 11.0 µM -32% | [11]; at 33.0 µM 56% | [12]; at 1.2 µM -34% | [12]; at 3.7 µM -27% | [12]; at 11.0 µM 0% | [13]; at 1.2 µM -34% | [13]; at 3.7 µM -37% | [13]; at 11.0 µM -27% | [13]; at 33.0 µM 54% | [14]; [16] 9% | [15]; at 1.2 µM -43% | [15]; at 3.7 µM -34% | [15]; at 11.0 µM -12% | [15]; at 33.0 µM 48%
